# In PubChem BioAssay (NCI):
# The panel holds about 79,000 compounds, 15% with a hit somewhere; the sample as a whole holds those more often. A number with no mark means an inactive call. Calls of active or inactive are those of the source. Rule as the data show it: active = growth inhibition above about 70%; inactive = the rest.
# What was measured:
# [1] = NCI Yeast Anticancer Drug Screen. Data for the rad50 strain (AID 155);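 also: 0% = growth of vehicle-only cultures of the same strain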; settings: S. cerevisiae rad50 strain growth inhibition, stronger effect = higher value
# Outline: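 Compounds were tested on a yeast strain with an engineered DNA damage repair alteration; the reported value is growth inhibition normalised to vehicle treatment.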
# [2] = NCI Yeast Anticancer Drug Screen. Data for the mec2-1 strain (AID 157); settings: S. cerevisiae mec2-1 strain, stronger effect = higher value
# Outline: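 Growth inhibition is read against vehicle-treated controls after compound exposure of the mec2-1 yeast strain, which is defective in DNA damage repair or cell cycle control.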
# [3] = NCI Yeast Anticancer Drug Screen. Data for the sgs1 mgt1 strain (AID 161);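 also: 0% = growth of cultures given vehicle only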; settings: S. cerevisiae sgs1 mgt1 strain, stronger effect = higher value
# Outline: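 Yeast cells carrying a defined DNA-repair defect were exposed to test compounds. Growth inhibition was measured relative to vehicle-treated controls.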
# [4] = NCI Yeast Anticancer Drug Screen. Data for the cln2 rad14 strain (AID 165);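 also: 0% = growth equal to vehicle treated cultures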; settings: S. cerevisiae cln2 rad14 strain, stronger effect = higher value
# Outline: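 Growth inhibition, relative to vehicle-treated controls, is the read-out. The test organism is a yeast strain with defined genetic alterations, cln2 rad14.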
# [5] = NCI Yeast Anticancer Drug Screen. Data for the bub3 strain (AID 167); settings: S. cerevisiae bub3 mutant strain, stronger effect = higher value
# Outline: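 Growth of a checkpoint-deficient yeast mutant is measured after compound exposure. Values represent inhibition relative to vehicle.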
# [6] = NCI Yeast Anticancer Drug Screen. Data for the mlh1 rad18 strain (AID 175); settings: S. cerevisiae mlh1 rad18 strain growth inhibition, stronger effect = higher value
# Outline: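 Cells of a genetically altered yeast strain, deficient in DNA damage repair, were treated with compound. Their growth was then compared with that of vehicle-treated cultures to give inhibition.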
# [7] = at 5.0 µM (retest, dose inferred, filed as 0.5)
# [8] = at 50.0 µM (retest, dose inferred, filed as 5.0)
Structure (SMILES),"growth inhibition [1, 7]","growth inhibition [1, 8]",growth inhibition ([1]; at 50.0 µM),"growth inhibition [2, 7]","growth inhibition [2, 8]",growth inhibition ([2]; at 50.0 µM),"growth inhibition [3, 7]","growth inhibition [3, 8]",growth inhibition ([3]; at 50.0 µM),"growth inhibition [4, 7] [%]","growth inhibition [4, 8]",growth inhibition ([4]; at 50.0 µM),"growth inhibition [5, 7]","growth inhibition [5, 8]",growth inhibition ([5]; at 50.0 µM),"growth inhibition [6, 7]","growth inhibition [6, 8]",growth inhibition ([6]; at 50.0 µM)
O=c1nc(NC(c2ccccc2)(c2ccccc2)c2ccccc2)ccn1CCNCCn1ccc(NC(c2ccccc2)(c2ccccc2)c2ccccc2)nc1=O,82% (active),96% (active),87.6% (active),52%,97% (active),89% (active),65%,98% (active),91.5% (active),34,97% (active),89.2% (active),74% (active),98% (active),91% (active),90% (active),97% (active),90% (active)
CCCCCCCCC1OC1CCCCCCCC(=O)OCC1CO1 (stereo unspecified),1%,-11%,3.45%,1%,-10%,-18.7%,1%,-10%,8.9%,5,5%,29.1%,-3%,-16%,-25.1%,25%,-14%,-40.8%
COc1ccccc1C1C2=C(COC2=O)OC(C)(C)Oc2cc3c(cc21)OCO3 (stereo unspecified),22%,96% (active),75.8% (active),-13%,96% (active),85.1% (active),16%,96% (active),86.3% (active),35,95% (active),87.3% (active),-22%,97% (active),89.7% (active),15%,96% (active),88% (active)
CC12C=C3CC(OC(=O)c4ccccc4)CCC3(O1)c1ccccc12 (stereo unspecified),2%,69%,84.8% (active),-1%,77% (active),91.5% (active),1%,80% (active),90.1% (active),3,2%,10.1%,4%,76% (active),79.3% (active),1%,76% (active),76% (active)
O=C(NNc1ncccn1)c1ccc(C(=O)NNc2ncccn2)cc1,-2%,99% (active),2.75%,0%,100% (active),2.1%,-3%,100% (active),41.5%,7,99% (active),-25.6%,3%,99% (active),-2.6%,2%,99% (active),21.4%
C(/C=C/CC=Nc1ccccc1)=Nc1ccccc1,3%,4%,4.4%,2%,3%,30.6%,0%,6%,12.1%,-4,-4%,42.2%,-4%,-3%,-7.75%,7%,3%,-29.7%
Nc1nc(Cl)cc(NCC2(CO)CC(CCCc3ccccc3)C2)n1 (stereo unspecified),25%,26%,-8.3%,10%,7%,-6.6%,6%,12%,-26.5%,13,12%,-1.55%,15%,17%,-8.75%,23%,22%,-48.1%
CC(C)(C)c1cc2c3c(c1)Oc1cc(C(C)(C)C)cc4c1C3(O)c1c(cc(C(C)(C)C)cc1O4)O2,19%,99% (active),89.8% (active),22%,100% (active),88.5% (active),-5%,99% (active),86.4% (active),14,98% (active),87.3% (active),12%,98% (active),84.7% (active),14%,100% (active),87.7% (active)
CCc1ccc(/C=C/c2ccc([N+](=O)[O-])cc2)nc1,0%,68%,62.2%,-5%,41%,40.6%,-5%,42%,33.5%,6,39%,7.1%,-5%,-8%,45.9%,3%,44%,69.5%
CS(=O)(=O)n1c(C(O)c2ccccc2)nc2ccccc21 (stereo unspecified),-4%,4%,8.95%,10%,-1%,17.8%,2%,8%,3.1%,-82,-1%,27.8%,5%,38%,5.6%,0%,1%,14.2%
COc1cc(/C=C/c2cc[n+](C)cc2)ccc1O,-11%,-14%,26.1%,12%,7%,31.7%,-18%,-17%,12.4%,-2,16%,79.5% (active),0%,11%,0.85%,-8%,-10%,-8.35%
CCOC(=O)c1cc(C)c(O)c(C(=O)OCC)c1,-9%,4%,-0.45%,-12%,-27%,16.1%,1%,22%,0.65%,26,31%,6.8%,13%,27%,52.4%,-28%,-9%,-10.8%
COc1ccc(C2N(Cc3ccc(Cl)cc3)CCN2Cc2ccc(Cl)cc2)cc1,9%,70% (active),46.6%,9%,59%,32.2%,37%,89% (active),71.2% (active),21,53%,69.2%,34%,91% (active),25.9%,25%,72% (active),50.5%
CCOCCC(=O)N1c2ccccc2CC1c1c[nH]c2ccccc12 (stereo unspecified),-6%,36%,74.3% (active),-9%,32%,4.65%,-8%,59%,51.6%,-57,36%,8.45%,-8%,48%,0.45%,-4%,34%,67.1%
CC(C)=CCC(CC=C(C)C)c1ccncc1 (tested in a mixture with another compound),16%,99% (active),99.2% (active),15%,99% (active),99.5% (active),-92%,100% (active),99.5% (active),5,98% (active),99.4% (active),21%,99% (active),98.8% (active),49%,99% (active),99.5% (active)
CCCCCCCCCCCCCCCCCC[n+]1cccc(C(=O)c2ccccc2)c1,58%,99% (active),99.3% (active),92% (active),100% (active),99.5% (active),97% (active),99% (active),99.5% (active),56,98% (active),97.3% (active),68%,99% (active),98.7% (active),98% (active),99% (active),99.5% (active)
CCCCCN=C(C)C(C)=NCCCCC,-15%,70% (active),93.3% (active),3%,92% (active),74.3% (active),9%,50%,31.4%,-50,63%,83.7% (active),-12%,86% (active),96.8% (active),-9%,94% (active),95% (active)
